Laboratory results from PubChem BioAssay AID504527 (The Scripps Research Institute Molecular Screening Center, 2011).
Active and inactive are the calls of the source.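 Rule for the calls: active = two or more serine hydrolases at least half inhibited, plus every target band half blocked in a general-probe test; inactive = under two enzymes half blocked, or any target band not.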

Assay: broad serine hydrolase inhibition in proteome, late-stage follow-up, selectivity assay for PAFAH2 inhibitor project, fluorescence, gel-based ABPP, powder samples (AID 504527)
Settings: BW5147 murine T-cell proteome, FP-Rh fluorescence, competitor test compound, probe FP-Rh, at 20 µM, stronger effect = higher value

| SMILES | number of serine hydrolases inhibited >=50% |
| --- | --- |
| C#CCOCCOCCOCCN(Cc1ccccc1)C(=O)n1nc2cccnc2n1 | 7 (active) |
| C#CCOCCOCCOCCN(Cc1ccccc1)C(=O)n1ccnc1 | 0 (inactive) |
| C#CCOCCOCCOCCN(Cc1ccccc1)C(=O)Oc1ccc([N+](=O)[O-])cc1 | 1 (inactive) |
| C#CCOCCOCCOCCN(Cc1ccccc1)C(=O)n1ncc(-c2ccccc2)n1 | 8 (active) |
| C#CCOCCOCCOCCN(Cc1ccccc1)C(=O)n1nccn1 | 5 (active) |
